IMPase inh: qHTS Assay for Identifying the Cell-Membrane Permeable IMPase Inhibitors | Inositol monophosphatase 1 (Rattus norvegicus), P97697 | CHO-M1 cells, IP1 accumulation, HTRF TR-FRET ratio | inhibition (IP1 accumulation), % at 46.1 µM | 120,000 tested, under 10 active; active = well fitted curve in the direction sought with a large enough effect in the signal ratio, not every such curve was filed as active; inconclusive = small, poorly fitted or top-dose-only effect, or a change in a side signal; inactive = no such curve, though single readings can be large or run the other way; the % refers to the signal ratio;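 also: cells stimulated with carbachol in lithium chloride buffer; plate controls were DMSO basal wells for no effect and reference inhibitor wells for full effect; higher means more IMPase inhibition seen as more IP1 and lower FRET ratio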
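Seeded CHO-M1 cells were dosed with compound at up to 46 uM, stimulated with carbachol for 30 min, then lysed in IP-One detection reagents. Higher IP1 lowers the TR-FRET signal.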
IkB signaling: IkB Signaling; ABC-DLBCL IkBa-CBG/CBR dual luciferase ratio, 4 h; response scale: scaled: untreated 0%, proteasome inhibitor 100%; Potency, µM (titrated, usually from 57.1 µM), without a hit: top-dose IkBa stabilization activation; 110,000 compounds, 0.04% hits; active = well fitted curve in the direction sought with a large enough effect in the signal ratio, not every such curve was filed as active; inconclusive = small, poorly fitted or top-dose-only effect, or a change in a side signal; the % refers to the signal ratio;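 also: potency is read from the fitted curve at half-maximal effect; the direction sought is a rising ratio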
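In this assay, an IκBα–CBG68 fusion accumulates when IKK-driven degradation is blocked; native CBR normalizes for cell number. OCI-Ly3 cells were treated 4 h with compound and doxycycline, then green and red light read after Chroma-Glo addition.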
p53ts 39C kill: qHTS Screen for Compounds that Selectively Target Cancer Cells with p53 Mutations: Cytotoxicity of p53ts Cells at the Nonpermissive Temperature; AID 902, 2007; H1299-p53A138V viability at 39C, ATP luminescence, 24 h; Potency, µM (top dose mostly 46.1 µM), for the others: top-dose activity change, negative = cell killing, usual class: cytotoxic; 130,000 compounds, 1.5% hits; also: potency is read from the fitted curve at half-maximal effect; % is scaled to controls: 0 for no effect and ±100 for the full control effect; nearly all actives have a fitted effect of over 55% in size
Hsp90 Hop PPI: qHTS Assay for Disrupters of an Hsp90 Co-Chaperone Interaction; Hsp90 C-terminal peptide / TPR2A (Hop) interaction, human; AlphaScreen TPR2A-His6 binding biotin-Hsp90 C-terminal peptide; Potency, µM (titrated, usually from 57 µM), without a hit: at the highest dose activity change, negative = inhibition; 71,000 compounds, 0.44% hits; AID 595, 2007; active = well fitted curve in either direction with a large enough effect; inconclusive = small, poorly fitted or top-dose-only effect, or another doubt; also: potency is read from the fitted curve at half-maximal effect; % is scaled to controls: 0 for no effect and ±100 for the full control effect
p53ts 32C kill: qHTS Screen for Compounds that Selectively Target Cancer Cells with p53 Mutations: Cytotoxicity of p53ts Cells at the Permissive Temperature. H1299-p53A138V at 32C, ATP luminescence viability, 24 h. Potency, µM (titrated, usually from 46.1 µM), for inactives: at the highest dose activity change, negative = cytotoxicity, hits mostly cytotoxic. 130,000 compounds, 0.93% hits. AID 924, 2007;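 also: potency is read from the fitted curve at half-maximal effect; 0% = DMSO and -100% = full killing by reference compound; nearly all actives have a fitted effect of over 55% in size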
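ATP-content luminescence (ATPlite) read-out after 24 h compound exposure at 32C in H1299-p53A138V cells (600/well). Tested up to 46 uM. Normalized to DMSO (0%) and 100 uM tamoxifen (100% killing); Hill-fit AC50.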
Luciferase inh: qHTS Assay for Inhibitors of Firefly Luciferase. 72,000 compounds, 2.2% hits. Luciferin 4-monooxygenase (Photinus pyralis), P08659. Potency, µM (highest dose often 57.1 µM), inactives show top-dose activity change, negative = inhibition, most hits filed as inhibitors. purified firefly luciferase, luminescence, 8 min. AID 411, 2009; also: potency is read from the fitted curve at half-maximal effect; % is scaled to controls: 0 for no effect and ±100 for the full control effect; nearly all actives have a fitted effect of over 40% in size
Target sequence (P08659 whole entry, looked up): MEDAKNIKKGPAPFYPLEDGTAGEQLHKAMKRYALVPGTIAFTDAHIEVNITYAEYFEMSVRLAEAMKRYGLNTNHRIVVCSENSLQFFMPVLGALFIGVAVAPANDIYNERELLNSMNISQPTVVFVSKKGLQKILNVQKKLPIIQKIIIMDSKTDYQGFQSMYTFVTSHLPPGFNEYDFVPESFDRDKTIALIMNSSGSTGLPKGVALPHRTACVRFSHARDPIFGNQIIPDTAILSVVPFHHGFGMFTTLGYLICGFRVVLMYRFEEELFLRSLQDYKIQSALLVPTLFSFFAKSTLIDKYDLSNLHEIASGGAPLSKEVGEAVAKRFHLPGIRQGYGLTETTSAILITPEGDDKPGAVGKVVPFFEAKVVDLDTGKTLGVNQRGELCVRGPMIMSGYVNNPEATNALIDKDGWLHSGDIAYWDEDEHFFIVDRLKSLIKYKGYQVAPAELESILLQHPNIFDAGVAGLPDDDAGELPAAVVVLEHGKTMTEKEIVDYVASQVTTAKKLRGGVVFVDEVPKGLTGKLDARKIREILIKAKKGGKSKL
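Compounds were tested as concentration series (qHTS) against purified P. pyralis luciferase with luciferin and 10 uM ATP in 50 mM imidazole pH 7.2, 50 mM KCl, 7 mM MgCl2, 0.01% Tween 20, 0.05% BSA. Luminescence was read after 8 min at ambient temperature.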
* marks the source's active call; other numbers are inactive results; ? = inconclusive; nt = no result given; [ ] = remark or other dose. This is one part of a sample in which hits are shown more often than they occur. Unless noted, calls follow the shape of the dose curve; as a rule, active = well fitted curve in the direction sought with a large enough effect; inconclusive = small, poorly fitted or top-dose-only effect, or another doubt; inactive = no such curve, though single readings can be large; an effect the other way counts as inactive or inconclusive.

SMILES	IMPase inh	IkB signaling	p53ts 39C kill	Hsp90 Hop PPI	p53ts 32C kill	Luciferase inh
CCOC(=O)c1cccc(NC(=O)c2oc3c(c2C)-c2nn(CC)cc2CC3)c1	nt	-1%	?	nt	9%	nt
O=S1(=O)Nc2c(ccc3cccnc23)-c2ccccc21	5	0.79µM*	-18%	3.2µM*	16%	-1%
CCCc1cc(C(=O)Nc2ccc(C)cc2)no1	3	9%	-5%	-2%[2.3 µM]	-12%	?
COc1ccc2[nH]cc(CCNC(=O)Nc3cc(C)cc(C)c3)c2c1	nt	1%	13µM*	nt	1%	nt
CCOC(=O)c1c(C)nc2c(C)cccn12	1	nt	nt	nt	nt	nt
COc1ccc(CNC(=O)c2ccc3c(c2)N(Cc2c(F)cccc2Cl)C(=O)CS3)cc1	nt	2%	18%	nt	15%	nt
Cc1ccc(CCNC(=O)c2cc3n(n2)CCCN(Cc2ccc(C)cc2)C3=O)cc1	nt	1%	-15%	nt	-5%	nt
c1ccc(-c2ccc(-c3nc(-c4ccncc4)no3)cc2)cc1	6	-5%	-26%	-1%	-27%	3.2µM*
Cc1ccc2c(c1)C(=O)OC(C(=O)Nc1ncc(Cc3ccccc3)s1)C2 (stereo not given)	6	?	19%	nt	-10%	nt
COc1ccc(CCNC(=O)Cc2c(C)c3c(cc(C)c4c(C)coc43)oc2=O)cc1OC	nt	0%	2%	nt	-2%	nt
COc1ccccc1C(=O)Nc1cccc(C(=O)OCc2cc(=O)n3cc(C)sc3n2)c1	nt	?	-27%	nt	-14%	nt
CCCc1ccc(-c2ccc(F)c(N)c2)nc1	-3	?	7.9µM*	0%	4µM*	2µM*
O=C(C(Cc1ccccc1)N1C(=O)c2ccccc2C1=O)N1CCc2ccccc21 (stereo not given)	0	nt	-13%	nt	-8%	nt
CCn1cnc2cc(NC(=O)c3ccco3)ccc21	-7[0.0738 µM]	nt	8.9µM*	nt	13µM*	nt
COc1cc(OC)c(-c2cc(C(=O)NCc3ccc(F)cc3)c3c(-c4ccccc4)[nH]nc3n2)cc1OC	nt	1%	?	nt	8.9µM*	nt
COc1ccc(-c2cc(C(=O)N3CCCc4ccccc43)no2)cc1	0	?	?	15%	?	16µM*
Clc1cccc(-n2ncc3c(NC4CCCCC4)ncnc32)c1	nt	?	13µM*	nt	?	nt
CCOC(=O)c1cnc(N2CCN(c3ccc(C)cc3C)CC2)c2ccccc12	nt	-2%	-20%	nt	?	nt
Cc1cccc(C)c1NC(=O)Cn1c(=O)n(Cc2ccc(C(=O)NCc3ccco3)cc2)c(=O)c2sccc21	nt	2%	-23%	nt	-6%	nt
CCCC(=O)Nc1nc(-c2ccc3c(c2)OCCO3)cs1	-14	2%	25%	0%	-14%	1%
CCN1/C(=C/C(=O)c2ccco2)Sc2ccccc21	-1	2%	?	6%	-21%	25µM*
COc1ccc(OC)c2[nH]c(=O)c(CCNC(=O)c3cc4ccccc4o3)cc12	0	?	?	-6%	13µM*	2%
COc1ccc(CNc2nc(-c3ccccc3OC)nc3ccccc23)c(OC)c1	nt	0%[11.4 µM]	-11%	-9%	25%	-1%[2.29 µM]
Cc1ccc(C)c(-n2nnnc2Sc2nnnn2-c2ccccc2)c1	5	?	10µM*	-1%	-14%	2%
Cc1cc(C(=O)CSc2nncs2)c(C)n1-c1c(C)n(C)n(-c2ccccc2)c1=O	22	0%	-16%	-2%	8%	0%
SMILES	IMPase inh	IkB signaling	p53ts 39C kill	Hsp90 Hop PPI	p53ts 32C kill	Luciferase inh
CCOC(=O)C(/C(N)=N/C(=O)Nc1ccccc1)=C(\C)O	15	1%	-1%	-2%	17%	13µM*
NC(=O)c1ccccc1N/C=C/C(=O)c1ccco1	-6	?	?	-6%	?	10µM*
Cc1ccc(NC(=O)c2cc(C)on2)cc1	3	2%	?	0%	?	16µM*
C=CCSc1nncn1/N=C/c1ccc(OC)cc1	-13	-4%	?	-3%	-20%	25µM*
CCOc1ccc(-c2cc(CCCC(=O)NCc3cccnc3)no2)cc1	6	?	?	1%	16µM*	13µM*
CN(C)/C=N/c1nc2ccc3c(c2s1)CCCC3	-8	-1%	-26%	3%	-26%	10µM*
COc1ccc(-c2nc(CN3CCC(C(=O)NCCCOC(C)C)CC3)c(C)o2)cc1OC	nt	0%	-4%	nt	-1%	nt
N#CC(C#N)=c1ccc2c(c1)NC1(CCCCC1)N=2	?	?	-24%	-21%	-22%	7.9µM*
Cc1cc2nc(SC(C)C(=O)O)[nH]c2cc1C (stereo not given)	5	0%	-28%	2%	-28%	10µM*
COc1cccc(CNC(=O)c2cnc(N3CCCC3)nc2C)c1	nt	0%	-11%	nt	-8%	nt
Nc1nc(-c2nc3ccccc3[nH]2)cs1	6	?	13µM*	?	16µM*	13µM*
Cc1ccc(C2=N/C(=C/N3CCOCC3)C(=O)O2)cc1	0	1%	?	-9%	-18%	20µM*
CN1C=CC(=C2C(=O)c3ccccc3C2=O)C=C1	5	0%	10µM*	-5%	13µM*	7.9µM*
CN(C)c1oc(-c2ccccc2F)nc1C#N	-19	-1%	-3%	-6%[2.3 µM]	2%	0%
O=C(COc1ccc(F)cc1Br)N1CCc2ccccc21	-1	0%	-27%	0%	-13%	7.9µM*
CCOC(=O)c1oc2ccc(CNCCO)c(Cl)c2c1C	7	1%	-10%	-6%	-19%	25µM*
O=[N+]([O-])c1ccc([C@@H](Nc2ccccc2)c2ccc3cccnc3c2O)cc1	nt	9%[11.4 µM]	?	-21%[11 µM]	-19%[9.22 µM]	-1%[11.4 µM]
Cc1ccc(-n2nc3c(N4CCC(C(=O)NCCc5ccccc5C)CC4)nnc(C)c3c2C)cc1	nt	?	20µM*	nt	?	nt
COC(=O)c1ccc(-n2nnc(-c3nc(-c4ccc5c(c4)OCO5)no3)c2C)cc1	nt	-1%	3%	nt	-5%	nt
CCn1nc(C)c2c(-c3ccccc3)cc(=O)n(C(C)C(=O)NCc3ccccc3OC)c21 (stereo not given)	nt	?	-15%	nt	10%	nt
CCCCC(=O)Oc1ccc2oc(-c3ccc(OC)cc3)cc(=O)c2c1	-4	?	6.3µM*	nt	?	nt
CCCC(=O)Nc1cc(-c2nc3cccnc3s2)ccc1C	nt	-2%	?	nt	-16%	nt
COc1ccc(CC(=O)Nc2sc3c(c2C(=O)Nc2cccc(C)c2)CCCCC3)cc1	-9	?	10µM*	nt	-27%	nt
Nc1nc(-c2ccc3c(c2)CCCC3)cs1	3	-1%	13µM*	-18%	?	13µM*

Bioassay records (PubChem BioAssay)
